Screens as filed in PubChem BioAssay.
The sample as a whole holds a higher share of hits than the screen did.
CBX7 AlphaScr – inhibitors of human CBX7 binding to H3K27me3 peptide. actives 1.1% (n = 66,000). AlphaScreen His6-CBX7 / biotin-H3K27me3 peptide binding; active compounds read low. normalised signal (fraction of DMSO) (concentration not given with the values); in the data active means normalised signal below about 0.5
Target sequence (O95931 whole entry, looked up): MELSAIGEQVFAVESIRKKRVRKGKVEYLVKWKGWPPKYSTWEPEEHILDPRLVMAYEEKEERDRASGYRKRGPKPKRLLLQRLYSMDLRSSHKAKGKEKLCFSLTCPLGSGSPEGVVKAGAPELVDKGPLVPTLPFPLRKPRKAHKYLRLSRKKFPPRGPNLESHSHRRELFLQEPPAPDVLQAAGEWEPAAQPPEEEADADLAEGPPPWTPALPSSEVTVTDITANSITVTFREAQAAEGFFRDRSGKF
Of the large screens only hits and unclear results are named; the others gave an inactive call; ! = not confirmed by another sample.

CCC1=Nc2cc(C(=O)NCCc3ccc(Cl)cc3)ccc2Sc2ccc(Cl)cc21	none
O=C(CN1C(=O)CCSc2ccccc21)NCCCN1CCCC1=O	none
Cc1nn(Cc2ccc(Cl)c(Cl)c2)c(C)c1NC(=O)c1cc(-c2ccc(O)cc2)on1	none
Clc1ccc2nc(-c3ccccc3)nc(N3CCCCC3)c2c1	none
Cc1oc(-c2ccc(Cl)cc2)nc1CN1CCCC(C(=O)NC2CCCC(C)C2C)C1 (stereo not given)	none
CCOc1ccccc1NC(=O)CSc1nccn1-c1cccc(OC)c1	CBX7 AlphaScr 0.48
O=C1c2ccccc2C(=O)N1c1cccc(-c2csc(Nc3ccc4c(c3)OCO4)n2)c1	none
c1ccc(-c2nnc(-c3ccccn3)nc2-c2ccccc2)cc1	CBX7 AlphaScr 0.0503
O=C(CCCN1C(=O)CSc2ncccc21)N1CCN(c2ccccn2)CC1	none
O=C1c2ccc([N+](=O)[O-])cc2C(=O)N1c1ccc2nc(-c3ccccc3)[nH]c2c1	none
COc1ccccc1NC(=O)[C@H](CCS(C)(=O)=O)N1Cc2ccccc2C1=O	none
COc1ccc(CNCCC(c2ccccc2)c2ccc3c(c2)OCO3)cc1 (stereo not given)	none
Cc1ccc(C(NC(=O)CCc2ccccc2)c2ccc3cccnc3c2O)cc1 (stereo not given)	CBX7 AlphaScr 0.071
Cc1ccc2c(c1C)NC(=O)CC2c1ccccc1C(F)(F)F (stereo not given)	none
Cc1ccc(Nc2c(-c3ccc(N4CCOCC4)cc3)nc3ccccn23)cc1	none
O=C(Nc1nnc(C2CC2)o1)c1ccc(S(=O)(=O)N2CCCCC2)cc1	CBX7 AlphaScr 0.0124
CCOc1ccc(CCNC(=O)CCCc2cn(C)c3ccccc23)cc1OCC	none
CN(CCNC(=O)CCN1N=C(c2ccccc2)CCC1=O)Cc1ccccc1	none
CCOc1ccccc1CNC(=O)CCc1cn(C)c2ccccc12	none
O=C(Cc1ccccc1)Nc1nnc(-c2ccc(F)cc2)s1	none
CCN(CC)S(=O)(=O)c1ccc2c(c1)N(CC(=O)Nc1cc(C)ccc1C)C(=O)CS2	none
CCc1ccc(NS(=O)(=O)c2ccc3[nH]cc(C(=O)NCc4ccc(F)cc4)c(=O)c3c2)cc1	none
COc1ccc(-c2csc(Nc3cccc(C(F)(F)F)c3)n2)cc1F	none
Cc1nc2sccn2c1-c1csc(Nc2cccc(O)c2)n1	CBX7 AlphaScr 0.27!
CCOc1cc2c(cc1OCC)C1C(C(=O)Nc3ccccc3C)c3ccccc3C(=O)N1CC2 (stereo not given)	none
O=C(NC1CCCC1)c1ccc(Cl)c(NC2=NC3CS(=O)(=O)CC3S2)c1 (stereo not given)	none
COc1ccccc1C(CCNCc1ccc2c(c1)OCO2)c1ccc2c(c1)OCO2 (stereo not given)	none
CCCn1c(CCCNC(=O)c2ccc(F)cc2)nc2ccccc21	none
CCOc1ccccc1NC(=O)CSc1nccn1-c1ccc(Cl)cc1	CBX7 AlphaScr 0.31
COc1ccc(CNC(=O)CCc2nc3sc4c(c3c(=O)[nH]2)CCCC4)cc1	none
Cc1nc2c(C(=O)NC3CCCC3)c[nH]n2c(=O)c1Cc1ccc(Cl)cc1	none
CCCC1CCC(c2nc(-c3ccc(Br)cc3)no2)CC1 (stereo not given)	none
CCc1ccc(CNC(=O)C2CC(=O)N(CCc3ccccc3)C2)cc1 (stereo not given)	none
O=C(C1CCN(c2nc3ccccc3[nH]2)CC1)N1CCC(Cc2ccccc2)CC1	none
Cc1cc(N2CCC(C)CC2)nc2ccc(NC(=O)CCC(=O)N3CCCCCC3)cc12	none
Cc1ccc(Cn2nnc3c(=O)n(Cc4ccc(Cl)cc4)cnc32)cc1	none
Cc1ccc(C)c(NC(=O)CSc2nccn2-c2ccc(Cl)cc2)c1	none
COC(=O)c1c[nH]n2c(NC3CCCCCC3)c(-c3ccc(C)cc3)nc12	CBX7 AlphaScr 0.43
CC(C)n1cnc2cc(NCc3ccc(Cl)cc3)ccc21	CBX7 AlphaScr 0.4
COc1ccc(-c2nc3ccccn3c2Nc2ccc3c(c2)OCCO3)cc1	none
COC(=O)c1c[nH]n2c(=O)c(Cc3ccccc3C)c(C)nc12	none
COc1ccc(-c2nc3sccn3c2Nc2ccc3c(c2)OCO3)cc1	CBX7 AlphaScr 0.47
O=c1c2nnn(Cc3ccc(F)cc3)c2ncn1Cc1ccc(Cl)cc1	none
COc1cccc(CNc2ccc3c(c2)ncn3C(C)C)c1OC	none
COCCCNC(=O)CSc1nc(NC2CCCCC2)c2ccccc2n1	none
CC1CC(C)CN(CCCNC(=O)CCc2nc(-c3ccccc3F)no2)C1 (stereo not given)	none
Cc1ccc(S(=O)(=O)Nc2ccccc2CNc2cccc3cccnc23)cc1	none
CCOc1cc2c(cc1OCC)C1C(C(=O)Nc3cc(C)ccn3)c3ccccc3C(=O)N1CC2 (stereo not given)	CBX7 AlphaScr 0.19
COc1ccc(Cl)cc1NC(=O)CNC(=O)Cn1cnc2sc(C)c(C)c2c1=O	none
O=C(CN1CCCCC1)Nc1c2c(nc3ccccc13)N(c1cccc(Cl)c1)CC2	none
